Hits are enriched below; roughly 2.6% of the tested compounds scored in any of these assays.
Myeloid diff MLP – promotes myeloid progenitor differentiation; ER-HoxA9 myeloid progenitors, lysozyme-GFP differentiation, flow cytometry; calls only at 10 µM; 1% of 360,000 active; AID 624256;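 active means normalized GFP-positive differentiation at or above the plate's own cutoff, the solvent-only control mean plus 3 SD; inconclusive means no clear call, values can overlap the other calls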;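 further: cells exposed to compound for four days before flow analysis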
IDE inh – cellular human IDE inhibition; HEK cells, FAbetaB cleavage, fluorescence polarization; inhibition, % at 5.59 µM; 0.41% of 320,000 active;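 active means percent inhibition above the average of all tested compounds plus 3 SD, set per screening campaign, cut at about 16% in these data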;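 further: IDE supplied by intact live HEK cells; FP after avidin binding of uncleaved biotin substrate so inhibition keeps polarization high; 0% = DMSO wells and 100% = 60 µM reference IDE inhibitor Ii1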
CRFR2-BP antag – CRF-BP/CRF-R2 complex antagonism | HEK293 CRF-R2/CRF-BP, CRF-induced calcium fluorescence | inhibition, % at 11.8 µM | 0.59% of 350,000 active | AID 588475;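 active means inhibition of the ligand-induced calcium signal above about 50% at the single tested concentration, limit read from the data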
IDE act – boosts human insulin-degrading enzyme activity in HEK cells; AID 493087; 0.073% of 340,000 active; FAbeta-B cleavage, fluorescence polarization; 0% vehicle, 100% cell-free pure enzyme wells; activation, % at 5.96 µM; P14735;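 active means activation above the mean of all tested compounds plus 3 SD, set per screening campaign, cut at about 17% in these data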
CRFR2-BP ag – agonists of human CRF-binding protein/CRF-R2 receptor complex; HEK293 CRF-R2/CRF-BP, calcium dye fluorescence (FLIPR); percent of saturating CRF peptide response; activation, % at 13.2 µM; 0.46% of 350,000 active;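 active means activation of at least 50%, plus an integration ratio under a set limit after plate pattern correction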;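 further: plate controls were neutral control wells without compound for no effect and CRF at EC100 for full effect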
TPT1 inh – C. albicans TPT1 enzyme inhibition | recombinant caTPT1, FP RNA substrate dephosphorylation | inhibition, % at 5 µM | 0.81% of 300,000 active | AID 1962;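 active means inhibition above the mean of all tested compounds plus 3 SD, set per screening campaign, cut at about 24% in these data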;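 further: plate controls were DMSO alone for no effect and ferristatin control at 100 nM for full effect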
An asterisk follows results filed as active; i = inactive; ? = inconclusive; · = not tested or not shown; + = active, no number.

SMILES	Myeloid diff MLP	IDE inh	CRFR2-BP antag	IDE act	CRFR2-BP ag	TPT1 inh
COc1ccc(CC(=O)N[C@@H](CCSC)C(=O)N2CCC3(CC2)NCCc2[nH]cnc23)cc1	i	2	-1	0	1	-3
O=[N+]([O-])c1ccc(C2=NN(c3ccccc3)C(c3ccco3)C2)cc1 (centres undefined)	+	·	-92	0	105*	·
O=C(NCCCN1CCOCC1)c1ccc(Sc2ccccc2Cl)c([N+](=O)[O-])c1	i	9	-8	5	-1	-1
Cc1cc(C)c2nc(NNC(=O)c3ccc(S(=O)(=O)N4CCc5ccccc5C4)cc3)sc2c1	i	-1	-28	-2	2	-1
CC(=O)N1CCC(=O)Nc2ccc([N+](=O)[O-])cc21	i	9	-5	20*	-2	-3
Cc1cc(C)n2nc(/C(C#N)=C/c3ccccc3)c(C#N)c2n1	i	·	99*	-7	2	·
Cc1ccc(/C=C/C(=O)c2ccccc2O)cc1	i	2	-10	3	-1	2
CCCCOc1cc(C)nc(NCc2ccccc2)n1	i	9	17	2	-1	1
NC(=O)CC(NC(=O)Cc1ccc(Cl)cc1)c1ccc(NCc2ccccc2)c([N+](=O)[O-])c1 (centres undefined)	i	4	-13	4	2	3
O=C(Nc1ccc(O)c(-c2nc3ccccc3o2)c1)C1(c2ccccc2)CCCC1	+	-2	-6	6	5	0
O=C(NC(C(=O)N/N=C/c1cccnc1)c1n[nH]c(=O)c2ccccc12)c1ccccc1 (centres undefined)	i	5	-58	4	96*	2
COc1ccccc1NC(=S)N1CCC(C(=O)c2ccc(F)cc2)CC1	i	4	14	3	0	-2
O=S(=O)(/N=C(\c1ccc(F)cc1)N1CCOCC1)c1ccccc1	i	·	-21	·	50*	·
O=c1c(N=Nc2ccc(O)cc2)c(-c2ccccc2)[nH]n1-c1ccc([N+](=O)[O-])cc1	+	-6	15	3	-3	2
Cc1nn(C)c(C)c1S(=O)(=O)N(CC(=O)N1CCc2ccccc21)c1ccc(C(C)C)cc1	+	-4	7	3	2	-3
O=C(C[C@H]1C[C@@H]2c3cc(NS(=O)(=O)c4ccccc4)ccc3O[C@@H]2[C@H](CO)O1)N1CCOCC1	i	·	52*	·	0	·
CCCN1CCc2c(sc3nc(SC)n(-c4ccccc4)c(=O)c23)C1	·	-2	19	-10	0	19
Cc1nn(C)c(=O)c(N)c1-c1cc(-c2ccc(Cl)c(Cl)c2)n[nH]1	i	8	2	·	0	-1
COc1ccc(C2=Nn3c(nnc3-c3ccco3)SC2)cc1	i	-6	68*	-2	-6	-5
Cc1cc(C)c(Nc2cc(S(=O)(=O)O)c(N)c3c2C(=O)c2ccccc2C3=O)c(C)c1	i	-6	53*	14	13	-1
[O-][n+]1cccc2ncc3cscc3c21	i	3	-2	2	-1	-1
O=C(Nc1cc(S(=O)(=O)N2CCOCC2)ccc1N1CCOCC1)c1ccc([N+](=O)[O-])s1	i	4	8	1	-1	·
COc1ccc(S(=O)(=O)NNC(=O)c2csc(-n3nc(C)cc3C(F)(F)F)n2)cc1	i	8	61*	7	-4	0
O=C(O)c1cccc(-c2csc(C(O)c3cccc(Cl)c3)n2)c1 (centres undefined)	i	·	·	·	·	·
N#Cc1cc([N+](=O)[O-])cnc1N(CCO)CCO	i	2	3	2	0	1
SMILES	Myeloid diff MLP	IDE inh	CRFR2-BP antag	IDE act	CRFR2-BP ag	TPT1 inh
CC1CN(S(=O)(=O)c2ccc(C(=O)N3CCc4ccccc43)cc2)CC(C)O1 (centres undefined)	i	0	110*	3	0	·
Cc1cccc(NC(=O)CS(=O)(=O)c2cn(C)c3ccccc23)c1	i	2	-19	4	-3	-2
COc1ccccc1C(=O)Nc1ccnn1C1CCN(C2CCCCC2)CC1	i	·	-6	·	2	·
Cc1csc(=O)n1CC(=O)Nc1ccc(Cl)cc1F	i	-4	-2	5	-1	·
O=c1oc2ccc3ccccc3c2cc1-c1nnc(-c2ccccc2)o1	i	8	61*	2	2	2
COc1ccc(-c2nnn(Cc3ccccc3)n2)cc1OC	i	2	-2	4	0	-3
CN(Cc1ccccc1)c1nc2c(c(=O)[nH]c(=O)n2C)n1CCOc1ccccc1	i	0	-18	-1	-2	2
COc1ccc(Br)cc1CNC(=O)CCCc1cn(C)c2ccccc12	+	0	0	-3	3	0
CN(CCOC(=O)C1c2ccccc2Oc2ccccc21)C(C)(C)C	i	1	50*	5	0	2
O=C1NC(=Nc2cccnc2)S/C1=C\c1cccc(F)c1	i	1	1	0	1	22
Cc1ccc(Nc2nc(-c3c(C)nc4ccccn34)cs2)cc1	·	3	66*	-3	-6	-1
Cc1ccc(S(=O)(=O)N2CCN(C(=O)CCC(=O)NCc3ccc(F)cc3)CC2)cc1	i	1	7	3	-2	-3
O=[N+]([O-])c1ccccc1-c1ccc(C(=S)N2CCCC2)o1	+	-2	-9	-8	-1	0
COC(=O)Nc1nc2ccc(-c3n[nH]c(=O)c4ccccc34)cc2[nH]1	+	10	11	-9	1	-4
Cc1ccc(-c2nc(SCC(=O)NCC3CCCO3)c(-c3ccccc3)[nH]2)cc1 (centres undefined)	+	6	-57	0	-7	-1
N#Cc1c(-c2ccccc2)nc(SCc2ccc(Cl)cc2)[nH]c1=O	i	3	25	1	0	-1
CN(C)c1ccc(/C=C/C(=O)c2ccc(O)cc2)cc1	i	·	-112	-150	156*	·
CCOc1ncccc1C(=O)NCc1ccccc1F	i	-3	2	2	-3	0
S=C(NCCc1ccccn1)Nc1cccc(Cl)c1	i	5	-4	6	0	-2
CCOC(=O)c1cc(N)cc([N+](=O)[O-])c1	i	-1	-6	2	2	-3

Assay outcomes: PubChem, several laboratories
